Experimental data from PubChem BioAssay (NCI).
Compounds without any hit were thinned out: in the full panel of roughly 79,000, 15% have a hit. Unmarked numbers belong to inactive results. Activity calls are given as the source filed them. Cut-off read from the data, not from the text of the source: active = growth inhibition above about 70%; inactive = the rest.

Test: NCI Yeast Anticancer Drug Screen. Data for the rad50 strain (AID 155);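 note: 0% = growth of vehicle-only cultures of the same strain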
Details: S. cerevisiae rad50 strain growth inhibition; at 50.0 µM; stronger effect = higher value
In short: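 Vehicle-treated cultures provide the reference for the growth inhibition reported for compound-exposed, repair-deficient yeast.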

Row | Compound | growth inhibition
1 | O=[N+]([O-])c1ccc(O)c(C=NCCN=Cc2cc([N+](=O)[O-])ccc2O)c1.[Zn+2] | 15.4%
2 | O=S(=O)(F)c1ccccc1C[P+](c1ccccc1)(c1ccccc1)c1ccccc1 | 84.2% (active)
3 | CC(=O)C(C(C)=O)C(C)=O.[Cr] | 4.85%
4 | C/C=C\CC1(C/C=C/C)C(=O)NC(=O)NC1=O | 2.25%
5 | SCCS | -20.1%
6 | CSC(=S)N(C)c1nc(=[N+](C)C)ss1 | -12.8%
7 | OCC(S)CS (stereo not drawn) | 17.4%
8 | c1ccc2c(C3NCCc4[nH]cnc43)cccc2c1 (stereo not drawn) | 3.7%
9 | COP(=O)(OC)C1(c2ccccc2)C2C3CCC(C3)C21 (stereo not drawn) | 1.75%
10 | c1ccc(P2c3ccccc3Oc3ccccc32)cc1 | 36.9%
11 | O=C(O)C(F)F | -16.9%
12 | CC(=O)C(CN1CCCCC1)C(c1ccccc1)c1c(O)c2ccccc2oc1=O (stereo not drawn) | 6.8%
13 | CC(C)(O)OC1COC(C2CS2)C1O (stereo not drawn) | 18.1%
14 | C=C1[C@@H](C)[C@H]2[C@H](Cc3ccccc3)NC(=O)[C@]23OC(=O)/C=C/[C@H](O)CCC[C@@H](C)C/C=C/[C@H]3[C@@H]1O | 53.4%
15 | [C-]#[O+].[C-]#[O+].[Ir].[O-]c1cccc2cccnc12 | -19.2%
16 | OC1CCN(C2(c3ccccc3)CCCCC2)CC1 | -13.9%
17 | CCC(=O)C(CC(C)[N+](C)(C)C)(c1ccccc1)c1ccccc1 (stereo not drawn) | -3.05%
18 | [C-]#[N+]CS(=O)(=O)c1ccc(C)cc1 | -17.4%
19 | CC1OC(OC2CCC3(C=O)C4CCC5(C)C(C6=CC(=O)OC6)CCC5(O)C4CCC3(O)C2)C(O)C(O)C1O (stereo not drawn) | 14.3%
20 | COC(=O)C1=C(C)NC(C)=C2C(=O)Oc3ccccc3C12 (stereo not drawn) | 4.75%

Row | Compound | growth inhibition
21 | CC[N+](CC)(CC)CC#CC[N+](CC)(CC)CC | 5.65%
22 | OC1(c2ccccc2)N=C(c2ccccc2)c2ccccc2-n2cccc21 (stereo not drawn) | 0.95%
23 | O=P(O)(O)SP(=O)(O)O.[Mn] | -14.7%
24 | CC1(C)N=C(N)N=C(N)N1c1ccc(CCCCCCc2ccc(S(=O)(=O)F)cc2)cc1 | 99.5% (active)
25 | O=C(O)CNCP(=O)(O)O | -31.4%
26 | C/C=C1\C[C@@H]2C(OC)Nc3cc(O)c(OC)cc3C(=O)N2C1 (stereo partly drawn) | 77.5% (active)
27 | CC(=O)CP(=O)(O)O | 23.3%
28 | CCC1(C/C=C/Cl)C(=O)NC(=O)NC1=O | 7.65%
29 | Cc1nc2ccccc2c(=O)n1-c1ccccc1Cl | 7.15%
30 | N.N.N.N.N.N#Cc1nn[n-]n1.[Cl-].[Co+3] | 4.95%
31 | O=NNc1cnc2ccccc2n1 | 48.5%
32 | CC(=O)Nc1cc([As](C)(=O)O)ccc1O | -10.3%
33 | COP(=O)(OC)C(O)C(Br)(Br)Br (stereo not drawn) | 28.6%
34 | COc1ccc(C(=O)O[C@H]2CC[C@@]3(C)[C@@H]4CC[C@H]5[C@]6(O)C[C@H](O)[C@@]7(O)[C@@H](CN8C[C@@H](C)CC[C@H]8[C@@]7(C)O)[C@]6(O)C[C@@]53OC24O)cc1OC | -16.7%
35 | O=C1OC(=O)C2CC3C(CC12)C1(Cl)C(Cl)=C(Cl)C3(Cl)C1(Cl)Cl (stereo not drawn) | -15.5%
36 | CNC(=O)N1CN(c2ccccc2)C2(CCN(Cc3ccccc3)CC2)C1=O | -29.4%
37 | CCCCC(=O)[O-].N.N.N.N.N.[Co+3].[O-][Cl+3]([O-])([O-])[O-] | -19.9%
38 | CCCCP(=O)(CCCC)CCCC.CCCCP(=O)(CCCC)CCCC.CCCCP(=O)(CCCC)CCCC.CCCCP(=O)(CCCC)CCCC.[Mn+2].[O-][Cl+3]([O-])([O-])O | 13.3%
39 | Cc1ccc2[nH]cc(CCN)c2c1 | -5.9%

Test: NCI Yeast Anticancer Drug Screen. Data for the mec2-1 strain (AID 157)
Details: S. cerevisiae mec2-1 strain, at 50.0 µM, stronger effect = higher value
In short: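 Compounds were applied to mec2-1 yeast cells. Their growth was then compared with that of vehicle-treated cultures to give growth inhibition.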

Row | Compound | growth inhibition
40 | O=[N+]([O-])c1ccc(O)c(C=NCCN=Cc2cc([N+](=O)[O-])ccc2O)c1.[Zn+2] | 7%
41 | O=S(=O)(F)c1ccccc1C[P+](c1ccccc1)(c1ccccc1)c1ccccc1 | 86% (active)
42 | CC(=O)C(C(C)=O)C(C)=O.[Cr] | -15.1%
43 | C/C=C\CC1(C/C=C/C)C(=O)NC(=O)NC1=O | -7.45%
44 | SCCS | -5.2%
45 | CSC(=S)N(C)c1nc(=[N+](C)C)ss1 | -1.2%
46 | OCC(S)CS (stereo not drawn) | -26.4%
47 | c1ccc2c(C3NCCc4[nH]cnc43)cccc2c1 (stereo not drawn) | 1.85%
48 | COP(=O)(OC)C1(c2ccccc2)C2C3CCC(C3)C21 (stereo not drawn) | 21.7%
49 | c1ccc(P2c3ccccc3Oc3ccccc32)cc1 | 7.3%
50 | O=C(O)C(F)F | -1.2%
51 | CC(=O)C(CN1CCCCC1)C(c1ccccc1)c1c(O)c2ccccc2oc1=O (stereo not drawn) | -9%
52 | CC(C)(O)OC1COC(C2CS2)C1O (stereo not drawn) | 15.6%
53 | C=C1[C@@H](C)[C@H]2[C@H](Cc3ccccc3)NC(=O)[C@]23OC(=O)/C=C/[C@H](O)CCC[C@@H](C)C/C=C/[C@H]3[C@@H]1O | 25.8%
54 | [C-]#[O+].[C-]#[O+].[Ir].[O-]c1cccc2cccnc12 | -27.6%
55 | OC1CCN(C2(c3ccccc3)CCCCC2)CC1 | 1.45%
56 | CCC(=O)C(CC(C)[N+](C)(C)C)(c1ccccc1)c1ccccc1 (stereo not drawn) | -4.95%
57 | [C-]#[N+]CS(=O)(=O)c1ccc(C)cc1 | -11.1%
58 | CC1OC(OC2CCC3(C=O)C4CCC5(C)C(C6=CC(=O)OC6)CCC5(O)C4CCC3(O)C2)C(O)C(O)C1O (stereo not drawn) | -8.35%
59 | COC(=O)C1=C(C)NC(C)=C2C(=O)Oc3ccccc3C12 (stereo not drawn) | -9.65%

Row | Compound | growth inhibition
60 | CC[N+](CC)(CC)CC#CC[N+](CC)(CC)CC | 5%
61 | OC1(c2ccccc2)N=C(c2ccccc2)c2ccccc2-n2cccc21 (stereo not drawn) | -24.8%
62 | O=P(O)(O)SP(=O)(O)O.[Mn] | -14.2%
63 | CC1(C)N=C(N)N=C(N)N1c1ccc(CCCCCCc2ccc(S(=O)(=O)F)cc2)cc1 | 99% (active)
64 | O=C(O)CNCP(=O)(O)O | -23.1%
65 | C/C=C1\C[C@@H]2C(OC)Nc3cc(O)c(OC)cc3C(=O)N2C1 (stereo partly drawn) | 70.7% (active)
66 | CC(=O)CP(=O)(O)O | -11.6%
67 | CCC1(C/C=C/Cl)C(=O)NC(=O)NC1=O | -3.5%
68 | Cc1nc2ccccc2c(=O)n1-c1ccccc1Cl | -4.65%
69 | N.N.N.N.N.N#Cc1nn[n-]n1.[Cl-].[Co+3] | 9.25%
70 | O=NNc1cnc2ccccc2n1 | -0.25%
71 | CC(=O)Nc1cc([As](C)(=O)O)ccc1O | 1.75%
72 | COP(=O)(OC)C(O)C(Br)(Br)Br (stereo not drawn) | 23.1%
73 | COc1ccc(C(=O)O[C@H]2CC[C@@]3(C)[C@@H]4CC[C@H]5[C@]6(O)C[C@H](O)[C@@]7(O)[C@@H](CN8C[C@@H](C)CC[C@H]8[C@@]7(C)O)[C@]6(O)C[C@@]53OC24O)cc1OC | -32%
74 | O=C1OC(=O)C2CC3C(CC12)C1(Cl)C(Cl)=C(Cl)C3(Cl)C1(Cl)Cl (stereo not drawn) | -28.2%
75 | CNC(=O)N1CN(c2ccccc2)C2(CCN(Cc3ccccc3)CC2)C1=O | -15.8%
76 | CCCCC(=O)[O-].N.N.N.N.N.[Co+3].[O-][Cl+3]([O-])([O-])[O-] | 19.4%
77 | CCCCP(=O)(CCCC)CCCC.CCCCP(=O)(CCCC)CCCC.CCCCP(=O)(CCCC)CCCC.CCCCP(=O)(CCCC)CCCC.[Mn+2].[O-][Cl+3]([O-])([O-])O | -57.7%
78 | Cc1ccc2[nH]cc(CCN)c2c1 | -53.1%
